Screens deposited in PubChem BioAssay by several laboratories.
Rows were chosen to be rich in hits. Some 3.4% of all compounds tested hit in one or more screens of this group.
AI-2 QS modul: Vibrio harveyi AI-2 quorum sensing modulators, primary screen, JMH597 strain, luminescence/OD600 ratio. Vibrio harveyi JMH597 AI-2 luminescence/OD600 ratio, 9 h; stronger effect = lower value; strain lacks LuxN and CqsS sensors; 0 = neutral-control median. activity change, % at 7.5 µM. 300,000 compounds, 0.4% hits. AID 2094, 2009; in the data active = activity change below about -75%, passing the limit was not always enough;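 also: luminescence divided by OD600 gain over 9 h not by final OD600 alone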
HSP90 refold inh: HSP90 inhibitors, primary screen, cell lysate, luminescence | Heat shock protein HSP 90 (rabbit reticulocyte lysate; luciferase refolding) | Rabbit reticulocyte lysate, luciferase refolding luminescence, 3 h | inhibition, % at 5.6 µM | 290,000 compounds, 0.91% hits | AID 1789, 2009;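 active = inhibition above the screen-wide mean plus 3 SD, computed separately per campaign, cut at about 16% in these data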;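 also: 0% = DMSO wells and 100% = 60 µM geldanamycin wells; inhibitors lower the luminescence because luciferase stays unfolded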
HSF1 inhib: HSF1 inhibitors in luciferase reporter cells, primary screen, cell-based, NIH3T3, luminescence; NIH3T3-HGL HSE-luciferase, MG132-induced, luminescence 8 h; stronger effect = lower value; activity change, negative = inhibition, % at 7.5 µM (by protocol); 300,000 compounds, 0.77% hits;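 active = more than half of replicate wells show activity change below -50%, luminescence cut by over half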;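 also: luciferase reports HSF-1 transcriptional activity via heat shock element; 0% = median of DMSO wells and -100% = zero luminescence signal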
PG9 Ab binder: binders of HIV-1 gp120 antibody PG9, primary screen, biochemical, TR-FRET; HIV-1 gp120 / PG9 antibody interaction; TR-FRET gp120-PG9 antibody binding; inhibition, % at 6.7 µM; 360,000 compounds, 0.43% hits; AID 624416, 2012; in the data active = inhibition above about 8.5%
GAA850 FXN act: FXN promoter activators, primary screen, cell-based, luciferase luminescence, HEK293 lucGAA850. HEK293 lucGAA850 FXN promoter luciferase reporter, 24 h; percent of 10 µM SAHA response. activation, % at 6 µM. 360,000 compounds, 0.56% hits;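 active = activation above the average of all compounds screened plus 3 SD, cutoff fixed separately per campaign, cut at about 7.5% in these data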;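 also: 0% = DMSO wells and 100% = 10 µM SAHA wells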
SMARCA2 activ: SMARCA2 (BRM) function activators, primary screen, cell-based, luminescence, high throughput. MG213 cells, MMTV-luciferase reporter, dexamethasone, overnight. activation, % at 9.1 µM. 370,000 compounds, 1% hits. AID 652017, 2013; in the data active = activation above about 7.8%;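 also: 0% = vehicle wells and 100% = reference activator wells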
SMARCA2 act conf: SMARCA2 (BRM) function activators, confirmation, cell-based, luminescence, triplicate; shares compounds with SMARCA2 activ; MG213 cells, MMTV-luciferase with dexamethasone, overnight; MG213 cells expressing E1A, Rb sequestered; DMSO wells 0%, reference activator 100%; activation, % at 9.1 µM; 3,500 compounds, 30% hits; AID 652260, 2013;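 active = activation above its plate's cutoff, the mean activation of tested wells plus 3 SD, cut at about 7.9% in these data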
VP16 Luc act: GAL4-VP16 luciferase reporter activation, counter-screen for SMARCA2 (BRM) activator project, cell-based, pG5luc, luminescence, high throughput; shares compounds with SMARCA2 activ; HEK293 GAL4-VP16 pG5luc reporter; scaled: DMSO wells 0%, SAHA wells 100%; activation, % at 9.1 µM; 3,500 compounds, 41% hits; AID 686939, 2013;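 active = activation above the solvent-only control well mean plus 3 SD, averaged across control plates, cut at about 5.2% in these data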
* = called active by the depositor; x = not tested or not shown.

SMILES	AI-2 QS modul	HSP90 refold inh	HSF1 inhib	PG9 Ab binder	GAA850 FXN act	SMARCA2 activ	SMARCA2 act conf	VP16 Luc act
O=C(COn1nnc2ccccc21)N1CCN(Cc2ccccc2)CC1	11	-4	-6	0	6	10*	4	5
Cc1ccc(NC(=S)Nc2cc(C)on2)cc1	19	-1	22	0	6	8.6*	4	13*
COC(=O)Cc1nnn2c1[C@H](C)[C@@H](OC)c1ccc(C(F)(F)F)cc1-2	x	x	x	0	x	11*	0	3
COc1ccc(CCNCCC(c2ccccc2)c2ccccc2)cc1OC	x	x	x	-2	-4	-4	x	x
COc1ccc(CCNCCC(=O)Nc2c(C)cc(C)cc2C)cc1OC	12	1	-9	-3	0	9.0*	5	1
N/C(=N\N=C\c1ccc([N+](=O)[O-])cc1)c1nonc1N	6	0	7	-2	6	14*	3	9.1*
Cn1c(=O)c2c(nc(SCCN3CCOCC3)n2Cc2ccccc2Cl)n(C)c1=O	-14	1	-1	1	1	-1	x	x
O=C(NC1CCCC1)C(c1ccc(F)cc1)N1CCC(O)(c2ccc(Cl)cc2)CC1 (configuration not stated)	x	x	x	1	x	13*	-1	-1
COc1ccc(OC)c(CN2C(=O)CCCC2(C)c2nnnn2C2CCCC2)c1 (configuration not stated)	x	x	x	x	x	-2	x	x
CCN(CC(=O)Nc1cccc(OC)c1)C(=O)c1ccc(C)s1	0	0	-4	-1	0	8.2*	1	3
O=C(Cc1ccccc1)Nc1ccc2oc(=O)ccc2c1	8	-5	-4	1	1	3	x	x
CCCC[C@H]1C2CC(OC(=O)NCCCc3ccccc3)C(C2)[C@H]2CCCCN21 (some centres not stated)	x	x	x	x	x	11*	0	1
O=C(NC(=S)Nc1ccccn1)c1cccc([N+](=O)[O-])c1	2	1	2	-2	1	8.8*	5	7.5*
Oc1ccc2ccccc2c1CNc1cnc2ccccc2c1	12	-2	24	1	0	-1	x	x
COc1ccc(CCNC(=O)c2cc3ccccn3n2)c(OC)c1OC	3	-4	-3	2	0	-1	x	x
CC(C)=CC(=O)NCC1CCN(C(=O)C(=O)c2cc3ccccc3o2)CC1	x	x	x	0	x	-2	x	x
CN(CC1CCCN(CCc2cccc(C(F)(F)F)c2)C1)C(=O)c1ccco1 (configuration not stated)	-10	5	-5	-1	0	11*	-5	0
Cc1cc2cc3c(cc2nc1SCC(=O)N1CCOCC1)OCO3	8	-1	0	-2	0	8.4*	1	-1
N#C/C(=C\c1ccc(O)c(O)c1)C(=O)Nc1ccccc1	x	x	x	-3	6	9.8*	0	4
CC(=O)Nc1cccc(-c2ccnc3c2CC(C)(C(=O)Nc2cccc(OC(F)(F)F)c2)O3)c1 (configuration not stated)	x	x	x	0	-5	-3	x	x
O=C(Nc1ccccc1F)c1csc([C@@H]2C[C@H](O)[C@@H](CO)O2)n1	x	x	x	0	2	11*	0	-1
Cn1c(O)c(N=NC(=O)CNC(=O)c2ccco2)c2ccccc21	14	-3	-4	2	2	-1	x	x
COC(=O)C1=C(C)N(Cc2cccc(C(F)(F)F)c2)C(=NCc2cc(OC)c(OC)c(OC)c2)NC1c1ccccc1C(F)(F)F (configuration not stated)	x	x	x	-2	x	0	x	x
COC(=O)c1ccc2nc(-c3cccc(Cl)c3)c(Cc3cccc(F)c3)n2c1	x	x	x	0	x	11*	-4	2
Cc1[nH]c2ccccc2c1C(=O)/C=C\c1ccccc1Cl	14	1	43	-1	4	1	x	x
SMILES	AI-2 QS modul	HSP90 refold inh	HSF1 inhib	PG9 Ab binder	GAA850 FXN act	SMARCA2 activ	SMARCA2 act conf	VP16 Luc act
Clc1ccc(Nc2nc(C3CC3)cs2)cc1	-3	-6	-4	1	5	8.2*	5	7.1*
CC1OC(CCc2cccc(Cl)c2)Cc2[nH][nH]c(=O)c21 (configuration not stated)	x	x	x	-1	x	0	x	x
Cc1cc(Cl)c2oc(C(=O)N(CCO)Cc3ccccc3)c(C)c2c1	21	-1	15	1	7	0	x	x
CC(C)NC(=O)N[C@H]1C[C@@H]2O[C@@H](CO)CC[C@@H]2O[C@@H]1CCc1ccc(-c2ccccc2F)cc1	x	x	x	x	x	-3	x	x
O=C(NCC1CCN(C(=O)C(=O)c2cccs2)CC1)c1cccnc1	x	x	x	1	x	-5	x	x
COC(=O)C1=C(C)N(Cc2ccc(C(F)(F)F)cc2)C(=NCc2ccccc2)NC1c1ccccc1 (configuration not stated)	x	x	x	1	x	-10	x	x
COc1cccc(C(=O)Nc2ccc(C)cc2)c1	37	9	21	-1	2	11*	5	6.6*
O=C(Nc1nc(-c2nc3ccccc3s2)cs1)c1ccco1	14	-3	13	-12	3	12*	9.5*	8.3*
CC(=O)Nc1ccc(CN(C)CC2CCCN(CCc3cccc(C(F)(F)F)c3)C2)cc1 (configuration not stated)	9	-1	0	-2	0	1	x	x
COc1ccc(C(=O)OCC(=O)Nc2ccc3c(c2)OCCO3)c(OC)c1	x	x	x	-1	0	3	x	x
Cc1ccc(C2=Nc3ccccc3N=C(c3ccco3)C2)c(O)c1	13	-2	8	-3	0	1	x	x
CCOc1cc(NC(=S)NCc2ccco2)c(OCC)cc1NC(=O)C1CC1	8	0	4	-2	0	8.0*	-1	1
